In PubChem BioAssay one finds composite z-score data, which are given here for 29 molecules.

The target of the test is Torsin-1A-interacting protein 2 (Homo sapiens) (UniProt Q8NFQ8). Nature of the test: LULL1 binders on small-molecule microarray, primary screen, cell lysate, human LULL1 lysate, 635/667 nm fluorescence (AID 1092).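 Also: probe is lysate of COS7 cells overexpressing human LULL1; score merges per-feature 667 nm fluorescence with signal-to-noise.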 The conditions noted are these: hLULL1 lysate binding, 635 nm fluorescence, higher = more signal.
Sequence of Torsin-1A-interacting protein 2 (Homo sapiens) (Q8NFQ8 whole entry, looked up): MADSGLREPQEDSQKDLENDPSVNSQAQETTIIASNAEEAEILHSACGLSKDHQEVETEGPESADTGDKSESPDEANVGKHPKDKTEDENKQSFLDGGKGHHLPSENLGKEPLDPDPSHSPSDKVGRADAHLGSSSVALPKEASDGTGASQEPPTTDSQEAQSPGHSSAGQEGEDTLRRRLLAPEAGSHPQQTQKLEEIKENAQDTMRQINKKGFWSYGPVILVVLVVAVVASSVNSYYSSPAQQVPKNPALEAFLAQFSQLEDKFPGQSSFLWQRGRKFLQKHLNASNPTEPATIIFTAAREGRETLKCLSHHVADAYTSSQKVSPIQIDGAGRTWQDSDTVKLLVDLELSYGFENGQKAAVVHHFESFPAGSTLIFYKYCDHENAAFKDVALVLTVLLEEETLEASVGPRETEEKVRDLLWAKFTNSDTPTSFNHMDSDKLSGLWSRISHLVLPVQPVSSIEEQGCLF
Molecule `C=CCC(OC(C)=O)[C@@H]1[C@@H](N(Cc2cccc3ccccc23)C(=O)c2ccc(-c3ccccc3)cc2)c2cc(OCCCO)ccc2N1C(=O)Cc1ccc2ccccc2c1` (some centres undefined) had a composite z-score of 0.893.

In turn, `O=C(NC1CC1)[C@@H]1c2ccccc2C(=O)N(Cc2ccc(OC(F)(F)F)cc2)[C@H]1c1ccc(CO)cc1` gave a composite z-score of 1.76.

With `O=C(NC1CC1)[C@@H]1c2ccccc2C(=O)N(CC23CC4CC(CC(C4)C2)C3)[C@H]1c1ccc(CO)cc1`, the composite z-score was determined as 3.15.

`CC(=O)NCCCC[C@@H]1NC(=O)[C@H]2C[C@@H](C(=O)NCCCCCCNC(=O)CS)[C@@H](c3cccc(OCCO)c3)N2C1=O` had a composite z-score of 2.65.

Consider `O=C1O[C@@H](c2ccccc2)[C@@H](c2ccccc2)N2[C@@H](c3ccc(OCCO)cc3)[C@]3(C(=O)Nc4ccc(C#CC5(O)CCCCCC5)cc43)[C@@H](C(=O)O)[C@H]12`, for which the composite z-score came to 2.64.

For `COC(=O)[C@@]1(Cc2ccccc2)[C@H]2c3cc(C(=O)N(C)C)n(Cc4ccc(C(F)(F)F)nc4)c3C[C@H]2CN1C(=O)c1ccccc1`, the composite z-score was found to be 3.69.

On to `CN1C(=O)C2C(C1=O)C1C=C(c3ccc(CO)cc3)C2C(C2CC2)N1C` (centres undefined), for which the composite z-score came to 0.956.

Molecule `O=C1C=C(c2ccccc2)C(=O)C2=C1CC([C@H]1Oc3ccccc3S(=O)(=O)N3CCC[C@@H]13)=CC2` gave a composite z-score of -0.101.

`C=C(COC)C(=O)CC[C@@H](OC(C)=O)c1ccccc1OCCO` yielded a composite z-score of 1.76.

`COCCOC(=O)N1C(=O)[C@@]2(c3cc(C#CCCO)ccc31)[C@H](c1ccccc1OCCO)N1[C@H](c3ccccc3)[C@H](c3ccccc3)OC(=O)[C@H]1[C@@H]2C(N)=O` registered a composite z-score of 3.08.

As to `CCCCCCc1nc(Cc2cc(OC)c(OC)c(OC)c2)cc2c1[Si](C(C)C)(C(C)C)O[C@H]2c1ccccc1`, the composite z-score was -0.0751.

As for `COC(=O)[C@]1(CCC(=O)OC(C)(C)C)N=C(c2ccc(OCCCO)cc2)O[C@@H]1c1ccccc1N=[N+]=[N-]`, the composite z-score came to 2.08.

As for `C[C@@H]1ON(c2ccc(I)cc2)[C@H](c2cccc(NC(=O)OCC3c4ccccc4-c4ccccc43)c2)[C@H]1C(=O)N1C(=O)OC[C@H]1Cc1ccccc1`, the composite z-score was 0.77.

Molecule `CC1CC/C=C\[C@H]2OC34C=CCN(C(C)(C)C)C(=O)[C@H]3N(CCCO)C(=O)[C@@H]4C2C(=O)O1` (some centres undefined) showed a composite z-score of 1.86.

Turning to `COc1ccc([Si](C)(C)[C@H]2[C@H](CC(=O)N3Cc4ccccc4C[C@H]3CO)O[C@@]3(C(=O)N(c4ccccc4)c4ccccc43)[C@@H]2C)cc1`, the composite z-score came to 1.47.

In turn, `CCCNC(=O)[C@@]1(Sc2ccc(C)cc2)CC(=O)N(Cc2ccccc2Cl)[C@@H]1c1ccc(CO)cc1I` had a composite z-score of 2.08.

With `N#Cc1ccc(-c2cccc(=O)o2)cc1`, the composite z-score came out at 0.552.

`CCCCC(O)C1C=CC2C(=O)N(c3ccccc3)C(=O)C2N1Nc1ccccc1` (centres undefined) displayed a composite z-score of 2.93.

`CC(C)=CCCC=C(C)C(O)C1C=CC2C(=O)N(c3ccccc3)C(=O)C2N1Nc1ccc(C#N)cc1` (centres undefined): the composite z-score was 3.3.

Take `COCCOC(=O)N1C(=O)[C@@]2(c3cc(C#CC4(O)CCCCCC4)ccc31)[C@H](c1ccc(O)cc1)N1[C@H](c3ccccc3)[C@H](c3ccccc3)OC(=O)[C@H]1[C@@H]2C(=O)N1CCCCCCC1`: the composite z-score worked out at 2.09.

For the molecule `COCCOC(=O)N1C(=O)[C@@]2(c3cc(C#Cc4ccc(OC)cc4)ccc31)[C@H](c1ccc(OCCO)cc1)N1[C@H](c3ccccc3)[C@H](c3ccccc3)OC(=O)[C@H]1[C@@H]2C(=O)NC[C@H](O)c1ccccc1`, the composite z-score was determined as 2.31.

`O=C(N1CCOCC1)[C@@]1(Cc2ccccc2)COC(c2ccc(OCCCO)cc2)=N1` registered a composite z-score of 2.95.

Molecule `COC(=O)c1cccc([C@H]2OC(=CC(=O)OC(C)C)C[C@@H](c3cccc(C(=O)OC)c3)O2)c1` had a composite z-score of 3.6.

Molecule `CN1C(=O)[C@@H]2[C@@H](CC(COc3ccccc3)=C3[C@@H](CCc4ccccc4)OB(O)C[C@@H]32)C1=O` gave a composite z-score of 0.384.

Molecule `C=C(COC)C(=O)CC[C@@H](OC(=O)c1ccccc1-c1ccccc1C(=O)O)c1ccc(OCCO)cc1` gave a composite z-score of 0.886.

For `C=C(CCCC)C(=O)CC[C@H](OC(=O)c1ccccc1-c1ccccc1C(=O)O)c1ccc(OCCO)cc1`, the composite z-score worked out at 1.65.

`C[N+](C)(C)CCCC[C@@H]1NC(=O)[C@H]2C[C@@H](C(=O)NCCCCCNC(=O)CS)[C@@H](c3cccc(OCCO)c3)N2C1=O` registered a composite z-score of 1.36.

Consider `CC(C)NC(=O)[C@@]1(c2ccc([N+](=O)[O-])cc2)CC(=O)N(CC23CC4CC(CC(C4)C2)C3)[C@@H]1c1ccc(CO)cc1`, for which the composite z-score stood at 3.03.

Take `CC(=O)OCC1C2CC[C@H]3C(OCc4ccc(F)cc4C(F)(F)F)OC[C@]4(C)[C@H]3C2=C(CN4C(=O)OC(C)(C)C)[C@H](C)C1COC(C)=O` (some centres undefined): the composite z-score came out at 1.35.
